Unmarked numbers belong to inactive results.

What all share (experiment): log2 ratio of Biotin-Ahx-Ub-VS probe labelling (fragment/DMSO); higher = less target engagement (more negative = stronger competition), active = hit call of the paper (q ≤ 0.05, log2 ratio ≤ -1)
What all share (conditions): compound concentration: 200 uM; treatment time: 3 h

In one test the target is T1, OTUD6B (UniProt Q8N6M0).
T1 sequence (whole entry): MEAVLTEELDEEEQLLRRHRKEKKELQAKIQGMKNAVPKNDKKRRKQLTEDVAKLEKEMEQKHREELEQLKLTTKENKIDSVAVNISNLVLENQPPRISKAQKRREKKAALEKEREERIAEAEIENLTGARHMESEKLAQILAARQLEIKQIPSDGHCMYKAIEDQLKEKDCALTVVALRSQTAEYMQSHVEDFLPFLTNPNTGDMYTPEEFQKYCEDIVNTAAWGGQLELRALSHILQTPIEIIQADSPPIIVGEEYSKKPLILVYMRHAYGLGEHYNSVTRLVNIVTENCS
An outline of the steps:
(§1)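 HEK293T lysate, 495 µg per sample in Tris/CHAPS/IGEPAL buffer with protease inhibitors, was treated in triplicate with fragment at 200 µM or vehicle for 3 h and then with Biotin-Ahx-Ub-VS at 0.5 µM final for 1 h. Labelled DUBs were NeutrAvidin-enriched, digested with LysC and trypsin, and run by diaPASEF LC-MS/MS. Spectronaut label-free quantities were global-median-normalised, and values are average log2 fragment/vehicle ratios by unpaired t-test on proteins with ≥2 unique peptides.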

Another test concerns the target T2, OTUD7B (UniProt Q6GQQ9).
T2 sequence (whole entry): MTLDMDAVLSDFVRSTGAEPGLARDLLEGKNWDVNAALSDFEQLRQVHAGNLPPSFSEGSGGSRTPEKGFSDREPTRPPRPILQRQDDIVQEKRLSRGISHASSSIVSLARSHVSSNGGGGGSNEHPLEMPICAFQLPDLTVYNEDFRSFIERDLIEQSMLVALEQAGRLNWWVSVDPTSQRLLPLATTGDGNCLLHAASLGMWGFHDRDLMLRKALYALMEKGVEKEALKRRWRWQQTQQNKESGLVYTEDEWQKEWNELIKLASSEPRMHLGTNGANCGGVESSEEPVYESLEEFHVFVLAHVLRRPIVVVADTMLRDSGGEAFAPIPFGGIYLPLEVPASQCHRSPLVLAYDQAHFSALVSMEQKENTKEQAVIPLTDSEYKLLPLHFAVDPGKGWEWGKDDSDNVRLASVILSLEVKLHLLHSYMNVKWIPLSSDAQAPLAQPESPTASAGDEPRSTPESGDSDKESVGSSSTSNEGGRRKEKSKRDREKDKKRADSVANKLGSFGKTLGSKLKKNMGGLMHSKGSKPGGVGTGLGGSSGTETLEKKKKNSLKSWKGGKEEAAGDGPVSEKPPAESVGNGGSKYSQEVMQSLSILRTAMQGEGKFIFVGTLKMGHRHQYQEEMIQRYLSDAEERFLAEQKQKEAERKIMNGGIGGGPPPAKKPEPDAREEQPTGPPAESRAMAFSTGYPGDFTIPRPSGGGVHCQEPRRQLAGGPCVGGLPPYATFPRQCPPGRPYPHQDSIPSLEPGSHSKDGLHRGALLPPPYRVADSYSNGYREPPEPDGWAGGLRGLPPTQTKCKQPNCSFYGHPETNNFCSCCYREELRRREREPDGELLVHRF
An outline of the steps: as §1

The next test addresses PRPF8 (UniProt Q6P2Q9). An outline of the steps: as §1
A further test concerns the target T3, PSMD7 (UniProt P51665).
T3 sequence (whole entry): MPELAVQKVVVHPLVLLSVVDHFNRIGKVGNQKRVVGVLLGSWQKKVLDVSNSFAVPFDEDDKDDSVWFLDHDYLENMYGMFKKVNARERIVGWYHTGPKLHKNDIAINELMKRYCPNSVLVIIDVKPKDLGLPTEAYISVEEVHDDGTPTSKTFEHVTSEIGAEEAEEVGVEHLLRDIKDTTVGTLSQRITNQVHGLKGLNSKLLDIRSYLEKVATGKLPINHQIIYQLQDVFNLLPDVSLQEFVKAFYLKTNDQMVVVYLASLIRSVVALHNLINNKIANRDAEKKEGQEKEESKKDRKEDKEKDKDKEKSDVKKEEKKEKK
The gist of the method:
as §1

The target of a further test is UCHL1 (UniProt P09936). An outline of the steps:
as §1

The target in the next test is T4, UCHL3 (UniProt P15374).
T4 sequence (whole entry): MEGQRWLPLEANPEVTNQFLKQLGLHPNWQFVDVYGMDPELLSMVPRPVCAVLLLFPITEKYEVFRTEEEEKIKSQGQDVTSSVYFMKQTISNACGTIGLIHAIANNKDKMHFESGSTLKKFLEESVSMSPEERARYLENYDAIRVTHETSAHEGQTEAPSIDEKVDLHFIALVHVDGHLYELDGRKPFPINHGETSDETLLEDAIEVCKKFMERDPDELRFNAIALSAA
An outline of the steps:
as §1

In a further test the target is T5, UCHL5 (UniProt Q9Y5K5).
T5 sequence (whole entry): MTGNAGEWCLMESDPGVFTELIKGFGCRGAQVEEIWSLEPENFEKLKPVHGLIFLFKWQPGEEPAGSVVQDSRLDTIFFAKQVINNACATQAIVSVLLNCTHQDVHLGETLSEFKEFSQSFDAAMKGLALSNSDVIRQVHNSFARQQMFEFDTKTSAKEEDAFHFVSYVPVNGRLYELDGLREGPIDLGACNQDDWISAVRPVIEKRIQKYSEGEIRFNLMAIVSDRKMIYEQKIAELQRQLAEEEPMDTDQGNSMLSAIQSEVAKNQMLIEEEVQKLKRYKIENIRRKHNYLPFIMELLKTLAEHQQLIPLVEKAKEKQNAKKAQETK
An outline of the steps:
as §1

The target in the next test is USP10 (UniProt Q14694). The gist of the method: as §1
The target of a further test is T6, USP15 (UniProt Q9Y4E8).
T6 sequence (whole entry): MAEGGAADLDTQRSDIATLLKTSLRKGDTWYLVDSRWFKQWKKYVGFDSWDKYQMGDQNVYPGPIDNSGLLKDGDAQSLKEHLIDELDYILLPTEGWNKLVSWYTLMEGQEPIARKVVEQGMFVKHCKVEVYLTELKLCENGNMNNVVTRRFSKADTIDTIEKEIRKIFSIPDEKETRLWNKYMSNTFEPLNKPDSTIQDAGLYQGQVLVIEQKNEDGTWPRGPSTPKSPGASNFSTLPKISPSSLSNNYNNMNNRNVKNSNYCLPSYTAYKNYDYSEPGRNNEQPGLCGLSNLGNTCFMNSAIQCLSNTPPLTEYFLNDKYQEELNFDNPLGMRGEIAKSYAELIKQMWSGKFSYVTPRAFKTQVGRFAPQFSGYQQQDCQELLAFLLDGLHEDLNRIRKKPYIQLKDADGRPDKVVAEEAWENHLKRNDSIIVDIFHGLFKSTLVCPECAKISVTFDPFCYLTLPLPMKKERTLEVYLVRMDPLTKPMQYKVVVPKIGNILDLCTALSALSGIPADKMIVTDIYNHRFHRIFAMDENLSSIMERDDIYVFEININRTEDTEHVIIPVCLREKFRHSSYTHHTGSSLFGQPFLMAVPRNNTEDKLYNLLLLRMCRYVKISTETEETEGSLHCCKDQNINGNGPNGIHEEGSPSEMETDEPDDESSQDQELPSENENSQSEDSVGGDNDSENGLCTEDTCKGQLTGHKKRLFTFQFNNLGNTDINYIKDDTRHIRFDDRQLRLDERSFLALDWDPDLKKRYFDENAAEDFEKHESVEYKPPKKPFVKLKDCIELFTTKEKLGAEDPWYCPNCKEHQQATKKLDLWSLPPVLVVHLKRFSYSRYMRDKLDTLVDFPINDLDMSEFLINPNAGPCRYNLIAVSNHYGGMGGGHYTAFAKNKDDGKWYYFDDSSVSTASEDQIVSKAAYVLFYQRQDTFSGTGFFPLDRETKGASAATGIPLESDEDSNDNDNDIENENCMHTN
An outline of the steps: as §1

Another test deals with USP16 (UniProt Q9Y5T5). An outline of the steps: as §1
Chain of USP16 (Q9Y5T5 whole entry, looked up): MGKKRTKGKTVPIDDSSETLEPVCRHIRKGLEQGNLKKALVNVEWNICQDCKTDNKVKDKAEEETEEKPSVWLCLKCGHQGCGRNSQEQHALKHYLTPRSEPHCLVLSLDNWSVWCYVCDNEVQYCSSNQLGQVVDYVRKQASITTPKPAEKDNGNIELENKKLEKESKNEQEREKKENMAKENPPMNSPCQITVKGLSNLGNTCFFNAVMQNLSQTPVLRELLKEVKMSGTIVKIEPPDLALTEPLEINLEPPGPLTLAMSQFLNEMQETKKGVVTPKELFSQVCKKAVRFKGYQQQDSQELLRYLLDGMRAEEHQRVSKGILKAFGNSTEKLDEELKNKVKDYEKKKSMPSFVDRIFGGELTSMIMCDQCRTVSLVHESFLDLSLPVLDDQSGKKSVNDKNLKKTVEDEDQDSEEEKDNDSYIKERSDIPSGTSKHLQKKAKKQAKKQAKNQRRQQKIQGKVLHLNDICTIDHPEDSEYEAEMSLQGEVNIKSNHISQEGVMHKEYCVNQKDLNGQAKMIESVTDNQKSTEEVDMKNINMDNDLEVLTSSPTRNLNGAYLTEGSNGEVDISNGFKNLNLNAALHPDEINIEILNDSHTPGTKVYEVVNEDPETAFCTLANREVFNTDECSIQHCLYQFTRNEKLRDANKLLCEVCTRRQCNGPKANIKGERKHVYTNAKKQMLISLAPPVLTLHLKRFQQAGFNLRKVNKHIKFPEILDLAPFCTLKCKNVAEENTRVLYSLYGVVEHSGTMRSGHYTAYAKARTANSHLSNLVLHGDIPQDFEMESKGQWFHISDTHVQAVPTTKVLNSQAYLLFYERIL

Chain of USP10 (Q14694 whole entry): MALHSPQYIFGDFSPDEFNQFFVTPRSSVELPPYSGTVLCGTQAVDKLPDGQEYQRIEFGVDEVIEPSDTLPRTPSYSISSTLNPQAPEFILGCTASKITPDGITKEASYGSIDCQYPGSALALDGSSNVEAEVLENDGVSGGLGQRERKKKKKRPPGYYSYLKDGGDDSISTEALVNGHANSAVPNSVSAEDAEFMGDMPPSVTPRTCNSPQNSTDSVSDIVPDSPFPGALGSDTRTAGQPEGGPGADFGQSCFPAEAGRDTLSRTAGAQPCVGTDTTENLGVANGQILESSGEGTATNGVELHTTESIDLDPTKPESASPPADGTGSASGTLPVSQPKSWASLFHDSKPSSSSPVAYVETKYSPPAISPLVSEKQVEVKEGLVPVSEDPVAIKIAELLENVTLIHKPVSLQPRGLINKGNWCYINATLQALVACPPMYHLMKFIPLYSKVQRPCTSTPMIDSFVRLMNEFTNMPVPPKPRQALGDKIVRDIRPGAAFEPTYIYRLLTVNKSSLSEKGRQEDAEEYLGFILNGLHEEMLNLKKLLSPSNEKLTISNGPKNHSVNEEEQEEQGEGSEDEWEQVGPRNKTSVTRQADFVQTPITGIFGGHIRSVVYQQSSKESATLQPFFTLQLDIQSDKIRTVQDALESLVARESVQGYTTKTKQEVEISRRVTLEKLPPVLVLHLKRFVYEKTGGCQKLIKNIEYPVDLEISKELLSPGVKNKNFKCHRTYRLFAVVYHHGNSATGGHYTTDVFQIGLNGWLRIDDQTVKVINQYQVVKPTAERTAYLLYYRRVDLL
Chain of UCHL1 (P09936 whole entry, looked up): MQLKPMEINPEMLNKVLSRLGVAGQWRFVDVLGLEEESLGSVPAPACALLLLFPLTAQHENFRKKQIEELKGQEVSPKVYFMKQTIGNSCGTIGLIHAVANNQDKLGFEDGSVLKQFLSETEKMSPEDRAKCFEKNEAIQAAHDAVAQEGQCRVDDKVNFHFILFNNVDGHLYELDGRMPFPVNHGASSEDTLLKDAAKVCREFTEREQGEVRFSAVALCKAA

As to `C/C(=C\CNC(=O)CCl)c1cnn(C)c1.Cl`, the “log2 ratio of Biotin-Ahx-Ub-VS probe labelling” value with OTUD6B was -0.0447; with OTUD7B, -0.863; with PRPF8, 0.0944; with PSMD7, 0.0605; with UCHL1, -1.27 (active); with UCHL3 it was 0.15. Moreover, the “log2 ratio of Biotin-Ahx-Ub-VS probe labelling” value is -0.0212 in the test with UCHL5, -0.19 with USP10, -0.476 in the test with USP15 and -0.58 in the test with USP16.
